Laboratory results taken from PubChem BioAssay AID2289 (National Center for Advancing Translational Sciences (NCATS), 2010).
The whole screen tested about 340,000 compounds, of which about 3,300 (0.97%) were called active. Not shown: some 9% with an inconclusive outcome. Calls come from the whole dose curve; as a rule, active = well fitted inhibition curve with a large enough effect; inconclusive = small, poorly fitted or top-dose-only effect, or effect the other way; inactive = flat fitted curve, though single readings scatter. This is one part of the list.

Assay: qHTS Assay for Modulators of miRNAs and/or Inhibitors of miR-21; note: nearly all actives have a fitted effect of over 55% in size
Details: HeLa miR-21-FLuc reporter, luciferase luminescence, 48 h; actives lower the signal
Outline: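 HeLa cells endogenously expressing miR-21, stably carrying CMV-driven firefly luciferase with a downstream miR-21 binding site, 2000 cells/well. Titrations up to approximately 40 uM, 48 hours; luciferase luminescence read.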
Potency is the fitted concentration of half-maximal effect.

Potency, active:
COc1ccc(N2Cc3ccc(OC)c(OC)c3C2=O)cc1 2.07 µM
Cc1ccc(OCC(=O)Nc2ccccc2F)cc1C 4.14 µM
Cc1cccc(OCC(=O)Nc2ccccc2F)c1 6.56 µM
Cc1ccc(NC(=O)CSc2nnc(-c3cccs3)o2)cc1S(=O)(=O)N(C)C 8.26 µM
O=C(CSCc1ccccc1Cl)Nc1ccc2c(c1)OCCO2 2.07 µM
Cc1nc(NC(=O)CSc2nnc(-c3ccc4c(c3)OCO4)o2)c(Cl)cc1Cl 16.5 µM
O=C(CSc1nnc(-c2ccccc2Cl)o1)Nc1ccc2c(c1)OCCO2 6.56 µM
Cc1ccc(/C=C/C(=O)NCc2cccs2)c(C)c1 5.85 µM
COc1ccc(N(/N=C2\Sc3ccccc3C2=O)C(C)=O)cc1 0.261 µM
O=C(COC(=O)c1ccc[nH]c1=O)NCCc1ccc(Cl)cc1Cl 1.65 µM
COc1ccc(/C=C/c2nc(-c3ccccc3O)n[nH]2)cc1OC 4.65 µM
COc1ccc(/C=C/c2nc(-c3ccccc3O)n[nH]2)cc1 2.33 µM
CCc1nc2ccc(C(=O)NCCc3ccco3)cc2nc1CC 14.7 µM
COc1cc(C(F)(F)F)ccc1C(=O)NCCc1ccco1 7.36 µM
O=C(CSCc1ccccc1)N1CCN(c2ccccc2)CC1 6.56 µM
O=C(CCSc1ccccc1)N1CCN(c2ccccc2F)CC1 7.36 µM
CC1CCN(C(=O)CSCc2ccc(Cl)cc2)CC1 11.7 µM
O=C(CCSc1ccccc1)N1CCN(c2ccccc2)CC1 6.56 µM
Cc1ccc(SCCC(=O)N2CCC(C)CC2)cc1 7.36 µM
CN(C)c1ccc(/C=C2\CCCc3c2nc2ccccc2c3C(=O)O)cc1 4.65 µM
O=C(O)c1c2c(nc3ccccc13)/C(=C/c1ccc(OC(F)F)cc1)CCC2 14.7 µM
Cc1cc2nc(-c3ccc(NC(=O)C(C)C)cc3)oc2cc1C 0.369 µM
Cc1ccc2oc(-c3ccc(Cl)c(NC(=O)c4cc5ccccc5o4)c3)nc2c1 5.85 µM
Cc1ccc2oc(-c3ccc(C)c(NC(=O)c4ccc(-c5ccccc5[N+](=O)[O-])o4)c3)nc2c1 8.26 µM
Cc1ccc2oc(-c3ccc(NC(=O)c4cccc(F)c4)c(C)c3)nc2c1 7.36 µM
Cc1cc2nc(-c3ccc(NC(=O)c4cc5ccccc5o4)cc3)oc2cc1C 8.26 µM
C/C(=N\NC(=O)c1ccoc1C)c1cccc2ccccc12 7.36 µM
Cc1ccc(NC(=O)c2ccoc2C)cc1C 4.14 µM
CCc1ccc(C(=O)N/N=C/c2cccc3ccccc23)nc1 8.26 µM
C/C(=N\NC(=O)c1ccoc1C)c1ccccc1 1.85 µM
